Screening results from PubChem BioAssay.
Shown are actives, neighbours in structure and some others; about 6.2% of the full set was active somewhere.
KB-V1 cytotox = qHTS assay for MDR1-selective chemotherapeutics: Primary screen using the drug-selected MDR subline cells KB-V1. hit rate 3.4% among 400,000. AID 1347076, 2019. KB-V1 MDR cells viability, CellTiter-Glo, 72 h. Potency, µM (titrated, usually from 46.1 µM), most hits filed as cytotoxic; note: nearly all actives have a fitted effect of over 60% in size
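In this primary screen, KB-V1 cells overexpressing P-gp are incubated with library compounds (lowest to highest concentration) for 72 h at 37 degrees C before a luminescent ATP viability read.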
ATXN2 expr inh = Primary qHTS for Inhibitors of ATXN expression; HEK-293 ATXN2-luciferase reporter, luminescence, 24 h; hit rate 0.72% among 360,000; Potency, µM (top dose mostly 57 µM), usual class: inhibitors; note: nearly all actives have a fitted effect of over 55% in size
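qHTS (up to 57 uM final) was run with 24 h compound exposure of reporter cells at 37 °C. Each well was multiplexed: SteadyGlo luminescence measured ATXN2-luciferase expression after a fluorogenic Gly-Phe-AFC viability readout (25 uM final).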
ATXN viability = Viability Counterscreen for Primary qHTS for Inhibitors of ATXN expression; S2 cells (HEK-293 line with an ATXN2-luciferase reporter) viability, CellTiter-Fluor protease fluorescence, 24 h; Potency, µM (series often up to 56.7 µM), actives largely listed as cytotoxic; hit rate 0.49% among 400,000; AID 651635, 2014; note: nearly all actives have a fitted effect of over 40% in size
KB-3-1 tox = qHTS assay for MDR1-selective chemotherapeutics: Primary screen using the parental adenocarcinoma cell KB-3-1 | KB-3-1 viability, CellTiter-Glo ATP luminescence, 72 h | hit rate 1.4% among 400,000 | Potency, µM (top dose mostly 46.1 µM), hits mostly cytotoxic; note: nearly all actives have a fitted effect of over 60% in size
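Luminescent ATP read-out (CellTiter-Glo) measures survival of drug-naive KB-3-1 cells after 72 h compound exposure at 37 °C. Titration series was screened from lowest to highest concentration, with DMSO vehicle plates as background controls.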
HT1080-NT tox = qHTS for induction of synthetic lethality in tumor cells producing 2HG: qHTS for the HT-1080-NT fibrosarcoma cell line | AID 686970, 2013 | HT-1080-NT fibrosarcoma viability, CellTiter-Glo ATP luminescence, 48 h | hit rate 1.6% among 360,000 | Potency, µM (series often up to 46.1 µM), hits mostly cytotoxic;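 note: NT is the 2HG producing partner of a matched IDH1 knockdown line; nearly all actives have a fitted effect of over 55% in size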
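Luminescent CellTiter-Glo readout after 48 hours of compound exposure at 37 degrees C defined viability of HT-1080-NT cells. Activity was normalized to DMSO wells and cell-free media wells; concentration-response curves were fitted and assigned curve classes.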
HT1080 IDH1KD tx = qHTS for induction of synthetic lethality in tumor cells producing 2HG: qHTS for the HT-1080-IDH1KD cell line. AID 686971, 2013. Potency, µM (doses to about 46.1 µM), usual class: cytotoxic. HT-1080 IDH1 knockdown viability, ATP luminescence, 48 h. hit rate 2% among 360,000
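IDH1KD HT-1080 cells, 750/well, RPMI + 5% FBS; compound pinned after 2 h settling; 48 h, 37 °C; CellTiter-Glo luminescence; % activity normalised to DMSO and no-cell wells; curves fitted, classed by r2 and efficacy.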
Numbers stand for hits; i = inactive; ? = inconclusive; nt = no result shown; ! = repeats disagree; [ ] = remark or other dose. Calls come from the whole dose curve; as a rule, active = well fitted curve in the direction sought with a large enough effect; inconclusive = small, poorly fitted or top-dose-only effect, or another doubt; inactive = no such curve, though single readings can be large; an effect the other way counts as inactive or inconclusive.

SMILES	KB-V1 cytotox	ATXN2 expr inh	ATXN viability	KB-3-1 tox	HT1080-NT tox	HT1080 IDH1KD tx
Cc1cc2c(cc1S(=O)(=O)N(CCO)Cc1ccccc1)OCC(=O)N2	?	nt	nt	i	nt	nt
CCCCCCCCC(=O)N/N=C(\C)c1ccc(O)cc1O	?	18µM	?	i	i	?
O=c1[nH]c(=O)n(Cc2ccco2)c2c1C(C(F)(F)F)(C(F)(F)F)N=C(CCc1ccccc1)N2	i	i	?	i	?	10µM
COc1ccccc1OCC(=O)NNC(=O)C1CCN(c2ncnc3sc(C)c(C)c23)CC1	i	nt	?	i	i	i
COc1cccc(/C=N/NC(=O)C(=O)N/N=C/c2cccc(OC)c2OC)c1OC	i	i	i	i	?	23.1µM
COc1ccc2c(c1)CCC2=O	i	nt	nt	i	nt	nt
COC(=O)c1[nH]c(C)c(/C(O)=C2\C(=O)C(=O)N(CCN(C)C)C2c2cccs2)c1C (stereo not given)	i	i	?	i	i	i
O=C(CSc1nc2ccccc2n1Cc1ccc(F)c(Cl)c1)N1CCN(c2ccc(F)cc2)CC1	?	i	i	i	nt	nt
CN(C)c1ccc(/C=C2\C=Cc3ccccc32)cc1Cl	?	nt	nt	i	nt	nt
CC(=O)OCC(=O)C1CCC2C3CCC4=CC(=O)C=CC4(C)C3CCC12C (stereo not given)	16µM	i	i	i	i	i
COc1ccc(SC[C@H](C)CN2CC[C@H](O)CCC2=O)cc1	i	nt	nt	i	nt	nt
Cc1nc(NCc2ccc3c(c2)OCO3)c2oc3ccccc3c2n1	i	i	i	i	?	i
CCOc1ccccc1NC(=O)C(OC(=O)c1ccc(N(C)C)cc1)c1ccccc1 (stereo not given)	9.2µM	i	i	i	i	i
CC1CN(C(=O)CCC(=O)NCc2ccc(F)cc2)c2cc(Cl)ccc2O1 (stereo not given)	i	i	i	i	nt	nt
COCc1ccc(C(=O)Nc2cccc(S(=O)(=O)N(C)c3ccccc3)c2)cc1	?	i	?	i	6.5µM	i
O=C1C(=O)c2ccc(-c3ccccc3)cc2-c2ccccc21	3.7µM	?	5.6µM	4.1µM	3.7µM	3.3µM
Cc1nnc(N2CCN(c3ccccc3F)CC2)c2c1nnn2Cc1ccccc1	i	i	i	i	nt	nt
Cc1csc2nc(COc3ccc(NC(=O)COc4ccccc4F)cc3)cc(=O)n12	i	i	i	i	nt	nt
Cc1cc(-c2nc3cc(F)ccc3s2)ccc1N	18µM	i	i	?	i	i
O=C(Nc1cccc(-c2nnc(-c3ccccc3)o2)c1)c1ccc(Br)o1	21µM	?	35µM	i	i	?
COc1ccc(-c2nc3ccccc3n3c(-c4ccccc4)c4c(=O)n(C)c(=O)n(C)c4c23)cc1OC	i	i	i	i	nt	nt
CCOC(=O)c1c(C)n(-c2ccc(C)cc2)c2ccc(O)c(CN(C)C)c12	i	?	?	i	16.4µM	16.4µM
CCc1ccc2c(c1)NC(=O)C2(C)Cc1ccc(F)cc1 (stereo not given)	?	i	i	i	?	?
O=c1[nH]cnc2c1sc1nc(C(F)F)cc(-c3ccccc3)c12	12µM	i	i	?	i	i
C[C@]1(O)CC(=O)C=C[C@H]1Nc1ccccc1	i	?	?	?	20.6µM	?
SMILES	KB-V1 cytotox	ATXN2 expr inh	ATXN viability	KB-3-1 tox	HT1080-NT tox	HT1080 IDH1KD tx
COc1ccc(NC(=O)C2CCCN(c3nnc(C)c4c(C)n(-c5ccccc5)nc34)C2)cc1Cl (stereo not given)	i	13µM	11µM	i	nt	nt
CCCCn1nnnc1NCc1cc(OC)c(OC)cc1OC	26µM	i	?	i	i	i
O=C(Nc1ccc2oc(-c3ccncc3)nc2c1)c1cccs1	i	i	i	i	i	i
COc1cc2c(cc1OC)C(=S)NC(C)(C)C2	i	i	i	i	10µM	?
O=C(OCC(F)(F)F)c1cccc(COc2ccc3ccccc3c2)c1	i	2µM	i	i	i	i[9.24 µM]
Cc1ccc(CN2CCN(/N=C/c3ccc(C(=O)O)cc3)CC2)c(C)c1	i	i	i	i	i	i
CCN(CC)S(=O)(=O)c1ccc2c(c1)N(CC(=O)N1CCN(c3cccc(C)c3C)CC1)C(=O)CO2	i	i	?	i	nt	nt
O=C1CC(c2cc(F)ccc2F)c2cc3c(cc2N1)CCC3 (stereo not given)	i	i	i	4.61µM	2.59µM	2.59µM
CSc1ncc(C(=O)NCc2ccc(C)cc2)c(-c2ccccc2)n1	i	i	i	i	nt	nt
COc1ccccc1-c1nnc2n1N=C(c1ccc(O)c(O)c1)CS2	?	i	?	?	0.206µM	?
Nc1cc([N+](=O)[O-])cc(N)c1N	i	nt	nt	i	nt	nt
COc1ccc(CC(=O)NCC(c2cccs2)S(=O)(=O)c2ccc(C)cc2)cc1 (stereo not given)	i	i	i	i	nt	nt
O=C(NC1CCCCC1)c1ccc(S(=O)(=O)NCc2ccco2)cc1	15µM	i	?	i	i	i
COc1cccc(C(=O)N2CCCC(c3nc(SCCN4CCOCC4)ncc3C)C2)c1 (stereo not given)	nt	nt	i	nt	nt	nt
CCn1c2ccccc2c2cc(/C=N/n3cnnc3)ccc21	i	?	i	i	?	i
O=[N+]([O-])c1ccc(N2CCC(=NOCc3ccc(Cl)cc3)CC2)cc1	15µM	i	?	i	?	i
CCOC(=O)c1ccc(-n2c(-c3ccc(C)cc3)c(C)n3c4c(=O)n(C)c(=O)n(C)c4nc23)cc1	i	i	i	i	nt	nt
